Experimental findings from PubChem BioAssay (Tox21) are described below.

Molecules are shown by their SMILES. Records with an inconclusive call do not appear. Activity calls are given as the source filed them. Calls come from the whole dose curve; as a rule, active = well fitted activation curve with a large enough effect in the repeat runs; inconclusive = weak or mixed curves; inactive = flat fitted curve, though single readings scatter.
% is set by controls: 0 for no effect and ±100 for the full control effect; potency is the fitted concentration of half-maximal effect.

This test can be described thus: A CellTox Green Cytotoxicity Assay to monitor cytotoxicity in HEK293 cells - 8 hour (AID 1224884). Note: nearly all actives have a fitted effect of over 35% in size. Conditions: CellTox Green fluorescence; series mostly up to 76.8 µM; cytotoxicity increase: at the top concentration. An outline of the steps:
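Fluorescence from a DNA-binding dye excluded by viable cells was measured repeatedly in the same HEK293 wells (600 cells/well) during continuous compound exposure at 37 C. Each assay gives one read point: 0, 8, 16, 24, 32 or 40 h.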
With `CC(=O)OC1(c2ccccc2)CCN(CCc2ccccc2)CC1`, the “cytotoxicity increase” value is -3.38% (inactive).
For `CSCCCN=C=S`, the “cytotoxicity increase” value was 1.2% (inactive).
In the case of `CC(C)(C)c1ccc(CSc2cnn(C(C)(C)C)c(=O)c2Cl)cc1`, the “cytotoxicity increase” value is 13.4% (inactive).
On to `C=CCC1=C(C)C(OC(=O)C2C(C=C(C)C)C2(C)C)CC1=O` (stereo not drawn), for which the Potency is 51.9 µM (active).
Consider `O=C(CBr)c1ccc(O)cc1`, for which the “cytotoxicity increase” value is 4.05% (inactive).
Take `CCCN(CCC)CCc1c[nH]c2ccccc12`: the “cytotoxicity increase” value is -8.87% (inactive).
In the case of `CC1CCC(C(C)C)C(OC(=O)c2ccccc2N)C1` (stereo not drawn), the Potency was 48.3 µM (active).
In the case of `N#Cc1c(-c2ccc(Cl)cc2)[nH]c(C(F)(F)F)c1Br`, the “cytotoxicity increase” value is -6.3% (inactive).
With `CC(C)(C)C(O)C(Oc1ccc(-c2ccccc2)cc1)n1cncn1` (stereo not drawn), the “cytotoxicity increase” value was -5.26% (inactive).
For `CCC(C)c1cc([N+](=O)[O-])cc([N+](=O)[O-])c1OC(=O)C=C(C)C` (stereo not drawn), the “cytotoxicity increase” value is -16.6% (inactive).
On to `[Cl][Sb]([Cl])[Cl]`, for which the “cytotoxicity increase” value was -7.04% (inactive).
The same measure, in the same setting: to `CCOP(=S)(OCC)OC(Cl)C(Cl)(Cl)Cl` (stereo not drawn) belongs 8.94% (inactive); to `Clc1ccc(CO/N=C(\Cn2ccnc2)c2ccc(Cl)cc2Cl)c(Cl)c1`, 16.7% [at 35.3 µM] (inactive); to `CC(C)CC(C)Nc1ccc(Nc2ccccc2)cc1` (stereo not drawn), 0.0906% (inactive).
On the same count and under the same terms, to `O=[N+]([O-])c1cc(Cl)ccc1Cl` belongs 0.0184% (inactive).
On to `Nc1ccccc1C(=O)Oc1ccc2ccccc2c1`, for which the “cytotoxicity increase” value was 0.627% (inactive).
Still for that read-out and setting: to `CCOP(=O)(NC(C)C)Oc1ccc(SC)c(C)c1` (stereo not drawn) belongs -6.83% (inactive).
For the compound `CC[C@H](C)[C@H]1O[C@]2(C=C[C@@H]1C)C[C@@H]1C[C@@H](C/C=C(\C)[C@@H](O[C@H]3C[C@H](OC)[C@@H](O[C@H]4C[C@H](OC)[C@@H](O)[C@H](C)O4)[C@H](C)O3)[C@@H](C)/C=C/C=C3\CO[C@@H]4[C@H](O)C(C)=C[C@@H](C(=O)O1)[C@]34O)O2`, the “cytotoxicity increase” value is 16.8% [at 35.3 µM] (inactive).
